{"source": "PubChem BioAssay (NCATS)", "note": "Records with an inconclusive call do not appear. Where a call stands in place of a potency, no number is given. Active and inactive are the calls of the source. The call rests on the fitted dose curve; in most records, active means well fitted inhibition curve with a large enough effect; inconclusive means small, poorly fitted or top-dose-only effect; inactive means flat fitted curve, though single readings scatter."}
{"target": "Calcium and integrin-binding protein 1 (Homo sapiens) (UniProt Q99828)", "sequence (Q99828 whole entry, looked up)": "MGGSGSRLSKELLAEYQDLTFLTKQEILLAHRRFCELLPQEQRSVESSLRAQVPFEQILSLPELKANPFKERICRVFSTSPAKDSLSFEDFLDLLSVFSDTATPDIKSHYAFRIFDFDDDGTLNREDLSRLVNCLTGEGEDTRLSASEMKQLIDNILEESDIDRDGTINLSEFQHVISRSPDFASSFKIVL", "experiment": "Primary qHTS for Identification of Calcium Integrin Binding Protein 1 (CIB1) Competitor (AID 1508620);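 further: GST tagged CIB1 binding a fluorescein labelled alphaIIb integrin peptide tracer; top concentration of the series differs between compounds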", "conditions": "CIB1-GST / FITC-alphaIIb peptide fluorescence polarization; series mostly up to 114 µM", "outline": "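CIB1-GST (1 uM final) and compound incubated 15 min at room temperature before adding FITC-alphaIIb peptide tracer (100 nM final). Competition for binding read by fluorescence polarization (ex 480, em 540) after another 15 min at room temperature.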"}
{"smiles": "O=[S+]([O-])(Nc1ccccc1)c1ccc(NCc2cccc(Cl)c2F)cc1", "Potency": "inactive"}
{"smiles": "O=C(Cc1ccccc1)Nc1ncnc2c1C(c1ccccc1)c1c(ccc3ccccc13)O2", "note": "(stereo not given)", "Potency": "inactive"}
{"smiles": "N#Cc1cccc(S(=O)(=O)N2CCN(S(=O)(=O)c3ccc4c(c3)OCCO4)CC2)c1", "Potency": "inactive"}
{"smiles": "Cn1cc(C[C@H](C(=O)O)N2C(=O)c3ccc(C(=O)O)cc3C2=O)c2ccccc21", "Potency": "inactive"}
{"smiles": "CC(C)(C)OC(=O)N1CCN(c2ccc(NCc3ncc(-c4ccc(C#N)cc4)s3)cc2)CC1", "Potency": "inactive"}
{"smiles": "FC(F)(F)c1ccccc1-c1nc(NCc2ccc(-c3ccc(Cl)c(Cl)c3)cc2)c2ccccc2n1", "Potency": "inactive"}
{"smiles": "O=C1c2ccccc2C(=O)N1c1cccnc1", "Potency": "inactive"}
{"smiles": "CC(=O)Nc1sc2c(c1-c1ccc(Cl)cc1)CCNC2", "Potency": "inactive"}
{"smiles": "Cc1ccc(-c2ccc(=O)n(CC(=O)N(C)[C@@H](C)c3ccccc3)n2)cc1", "Potency": "inactive"}
{"smiles": "Cc1ccc(CNc2ccc(N3CCNCC3=O)cc2)cc1", "Potency": "inactive"}
{"smiles": "Cc1nnc(-c2cnn(C)c2N)n1CCCc1ccccn1", "Potency": "inactive"}
{"smiles": "O=C(COc1ccc(F)cc1)NCCc1nc2ccccc2[nH]1", "Potency": "inactive"}
{"smiles": "CC(=O)Nc1ccc(S(=O)(=O)Nc2cccc3cccnc23)cc1", "Potency": "inactive"}
{"smiles": "Cc1ccc(CNc2ccc(N3CCN(C)CC3=O)cc2)cc1", "Potency": "inactive"}
{"smiles": "O=C(Nc1ncc(Cc2ccc(C(F)(F)F)cc2)s1)c1ncc(-c2ccccc2)[nH]1", "Potency": "inactive"}
{"smiles": "c1nc(N2CCCCC2)c2cc(-c3ccc4c(c3)OCO4)ccc2n1", "Potency": "inactive"}
{"smiles": "Cn1c2cc(Br)sc2c2cnn(Cc3c(F)cccc3F)c(=O)c21", "Potency": "inactive"}
{"smiles": "Cc1ccc(OCCn2c(CCNC(=O)c3ccc(Br)cc3)nc3ccccc32)cc1", "Potency": "inactive"}
{"smiles": "COc1ccc(C2c3c(N)nc(Cc4ccccc4)nc3Oc3ccc4ccccc4c32)cc1OC", "note": "(stereo not given)", "Potency": "inactive"}
{"smiles": "S=c1[nH]c2ccccc2n1CCc1ccccc1", "Potency": "inactive"}
{"smiles": "COc1ccc(C2Oc3ccccc3C(=O)N2Cc2ccccc2)cc1COc1ccc(NC(C)=O)cc1", "note": "(stereo not given)", "Potency": "inactive"}
{"smiles": "O=C(CN1C(=O)N/C(=C\\c2cccn2-c2cccc(C(=O)O)c2)C1=O)Nc1ccc(Cl)cc1", "Potency": "inactive"}
{"smiles": "CC(C)(C)OC(=O)N1CCN(c2cnc(NCc3ccc(-c4ccc(C#N)cc4)o3)cn2)CC1", "Potency": "inactive"}
{"smiles": "O=C(c1ccccc1)N1CCN(c2nc(-c3ccc(Br)cc3)cs2)CC1", "Potency": "inactive"}
{"smiles": "CN1CCN(Nc2nn3c(=O)c4ccccc4nc3s2)CC1", "Potency": "inactive"}
{"smiles": "CCOC(=O)C1CCN(C(=O)C2(NC(=O)Nc3ccccc3Cl)CC2)CC1", "Potency": "inactive"}
{"smiles": "COc1ccc(N2C(=O)c3ccccc3S2(=O)=O)cc1", "Potency": "inactive"}
{"smiles": "Cc1nnc(CN(C)c2ncnc3ccc(-c4ccc5c(c4)OCO5)cc23)o1", "Potency": "inactive"}
{"smiles": "NC(=O)c1c(NC(=O)c2ccco2)sc2c1CCCC2", "Potency": "inactive"}
{"smiles": "COc1ccc(-c2nnc(NC(=O)Nc3ccc4ccccc4c3)s2)cc1OC", "Potency": "inactive"}
{"smiles": "FC(F)(F)c1ccc(N2CCN(C(=S)Nc3ccccn3)CC2)cc1", "Potency": "inactive"}
{"smiles": "O=C(NC1CCCc2c1cnn2-c1ccc(F)cc1F)c1cccc(=O)[nH]1", "note": "(stereo not given)", "Potency": "inactive"}
{"smiles": "COc1ccc(C2=Nn3c(nnc3-c3ccccc3OC)SC2)c(OC)c1", "Potency": "inactive"}
{"smiles": "COc1cc(O)c([C@H](CC(=O)N2CC(C)CC(C)C2)c2ccc3c(c2)OCO3)c(OC)c1", "note": "(stereo not given in full)", "Potency": "inactive"}
{"smiles": "Cc1cc2c(s1)c1cnn(Cc3ccc(-n4cncn4)cc3)c(=O)c1n2C", "Potency": "inactive"}
{"smiles": "O=C(CSc1nc2ccccc2[nH]1)N1CCOCC1", "Potency": "inactive"}
{"smiles": "COc1ccc(OC)c(C2=Nn3c(nnc3-c3ccccc3OC)SC2)c1", "Potency": "inactive"}
{"smiles": "NC(=O)C1CCN(c2nc(-c3ccc(OCc4ccccc4)cc3)cs2)CC1", "Potency": "inactive"}
{"smiles": "c1cc2c(cc1CNc1ccc(N3CCOCC3)cc1)OCO2", "Potency": "inactive"}
{"smiles": "Brc1ccc(-c2csc(N3CCCCC3)n2)cc1", "Potency": "inactive"}
